Experimental data reported in the supplement of paper PMC9950053.
Counter-ions that a name gives are not always drawn.

tested on: Danio rerio larvae (5 dpf); assay: combined optomotor response (time in upper well half, down vs up moving lines, periods 7-14) minus DMSO control (percentage points); higher = stronger optomotor response than DMSO larvae; conditions: 10 µM; exposure time: 3 h pre-incubation + 3 h imaging

Row | SMILES | combined optomotor response
1 | CN(CCOc1ccc(CC2SC(=O)NC2=O)cc1)c1ccccn1 (configuration not stated) [Rosiglitazone] | 3.93
2 | CCCCc1nc(Cl)c(CO)n1Cc1ccc(-c2ccccc2-c2nnn[nH]2)cc1 [Losartan potassium] | -0.522
3 | CCCCC1=NC2(CCCC2)C(=O)N1Cc1ccc(-c2ccccc2-c2nnn[nH]2)cc1 [Irbesartan] | -4.91
4 | Cc1cc(C2CCCCC2)n(O)c(=O)c1 [Ciclopirox] | 5.45
5 | CCCCCCCCc1ccc(CCC(N)(CO)CO)cc1 | -4.85
6 | CC(C)C(=O)OCC(=O)[C@@]12O[C@H](C3CCCCC3)O[C@@H]1C[C@H]1[C@@H]3CCC4=CC(=O)C=C[C@]4(C)[C@H]3[C@@H](O)C[C@@]12C [Ciclesonide] | 1.14
7 | CCOc1cc(CC(=O)N[C@@H](CC(C)C)c2ccccc2N2CCCCC2)ccc1C(=O)O [Repaglinide] | 2.6
8 | CCCCNc1cc(C(=O)O)cc(S(N)(=O)=O)c1Oc1ccccc1 [Bumetanide] | 9.27
9 | CCC(=O)O[C@]1(C(=O)SCF)[C@H](C)C[C@H]2[C@@H]3C[C@H](F)C4=CC(=O)C=C[C@]4(C)[C@@]3(F)[C@@H](O)C[C@@]21C [Fluticasone propionate] | 2.4
10 | OCCN(CCO)c1nc(N2CCCCC2)c2nc(N(CCO)CCO)nc(N3CCCCC3)c2n1 [Dipyridamole] | -1.19
11 | CC(C)Nc1cccnc1N1CCN(C(=O)c2cc3cc(NS(C)(=O)=O)ccc3[nH]2)CC1 [Delavirdine mesylate] | -0.694
12 | Nc1nc(Cl)nc2c1ncn2[C@@H]1O[C@H](CO)[C@@H](O)[C@@H]1F [Clofarabine] | 4.66
13 | CC(=O)O[C@H]1C(=O)[C@@]2(C)[C@H]([C@H](OC(=O)c3ccccc3)[C@]3(O)C[C@H](OC(=O)[C@H](O)[C@@H](NC(=O)c4ccccc4)c4ccccc4)C(C)=C1C3(C)C)[C@]1(OC(C)=O)CO[C@@H]1C[C@@H]2O [Taxol] | -0.695
14 | Clc1ccc(COC(Cn2ccnc2)c2ccc(Cl)cc2Cl)c(Cl)c1 (configuration not stated) [Miconazole nitrate] | -12.3
15 | CC(C)c1nc(CN(C)C(=O)N[C@H](C(=O)N[C@@H](Cc2ccccc2)C[C@H](O)[C@H](Cc2ccccc2)NC(=O)OCc2cncs2)C(C)C)cs1 [Ritonavir] | 3.14
16 | Nc1cc(N2CCCCC2)nc(N)[n+]1[O-] [Minoxidil] | -1.34

Row | SMILES | combined optomotor response
17 | C[C@H](Cc1cc2c(c(C(N)=O)c1)N(CCCO)CC2)NCCOc1ccccc1OCC(F)(F)F [Silodosin] | 9.04
18 | Brc1c(NC2=NCCN2)ccc2nccnc12 | 5.01
19 | COc1c(C)c2c(c(O)c1C/C=C(\C)CCC(=O)OCCN1CCOCC1)C(=O)OC2 [Mycophenolate mofetil] | 12.9
20 | CCOC(=O)[C@H](CCc1ccccc1)N[C@@H](C)C(=O)N1[C@H](C(=O)O)C[C@@H]2CCC[C@@H]21 [Ramipril] | 3.49
21 | C/C(O)=C(\C#N)C(=O)Nc1ccc(C(F)(F)F)cc1 [Teriflunomide] | -4.96
22 | OC(CNCC(O)C1CCc2cc(F)ccc2O1)C1CCc2cc(F)ccc2O1 (configuration not stated) [Nebivolol hydrochloride] | -9.95
23 | COC(=O)C1=C(C)NC(C)=C(C(=O)OC(C)C)C1c1cccc2nonc12 (configuration not stated) [Isradipine] | -14.7
24 | CCCc1nc(C(C)(C)O)c(C(=O)O)n1Cc1ccc(-c2ccccc2-c2nnn[nH]2)cc1 [Olmesartan] | 1.99
25 | COc1cc(Nc2c(C#N)cnc3cc(OCCCN4CCN(C)CC4)c(OC)cc23)c(Cl)cc1Cl [Bosutinib] | 0.386
26 | COc1ccc(Cl)cc1C(=O)NCCc1ccc(S(=O)(=O)NC(=O)NC2CCCCC2)cc1 [Glibenclamide] | 1.3
27 | CC(c1cc2ccccc2s1)N(O)C(N)=O (configuration not stated) [Zileuton] | -0.859
28 | C[C@]12CC[C@@H]3c4ccc(O)cc4C[C@@H](CCCCCCCCC[S+]([O-])CCCC(F)(F)C(F)(F)F)[C@H]3[C@@H]1CC[C@@H]2O (some centres not stated) | 2.46
29 | O=C(NCC1CCCCN1)c1cc(OCC(F)(F)F)ccc1OCC(F)(F)F (configuration not stated) [Flecainide acetate] | 2.85
30 | COc1cc2nc(N3CCN(C(=O)C4COc5ccccc5O4)CC3)nc(N)c2cc1OC (configuration not stated) [Doxazosin mesylate] | -3.96
31 | CC(CCc1ccc(O)cc1)NCCc1ccc(O)c(O)c1 (configuration not stated) [Dobutamine hydrochloride] | 1.08
32 | Clc1ccccc1C(c1ccccc1)(c1ccccc1)n1ccnc1 [Clotrimazole] | -7.18
